Compound activity (PubChem)
aDG glyco act: alpha-DG glycosylation activation. Pro5-aDG cells, alpha-DG glycosylation AlphaScreen (IIH6); 0% Pro5, 100% B10-LARGE cell signal. activation, % at 10 µM. 360,000 tested, 0.22% active. AID 624168;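 active = activation of at least 8% versus controls, or a plate z-score of at least 8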;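 note: Pro5 are CHO cells carrying HIG-tagged alpha-DG that lacks glycosylation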
Env fusion inh: HIV envelope-mediated fusion inhibition | HeLa-JRFL Env/CEM21 cell fusion, luciferase | inhibition, % at 12.3 µM | 360,000 tested, 1.1% active | AID 651610;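 active = mean replicate inhibition score of at least 50 and every replicate individually at or above 50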
Gli-Sufu block: antagonists of Gli-Sufu signaling; Sufu-KO-LIGHT fibroblasts, Gli luciferase reporter luminescence; inhibition, % at 5 µM; 340,000 tested, 0.74% active; AID 588413;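 active = inhibition above about 55%, limit read from the data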
NR2F2 inh: inhibitors of human COUP-TFII (NR2F2); HEK293T NGFI-A luciferase reporter, luminescence; inhibition, % at 8.6 µM; 370,000 tested, 0.7% active; AID 686940;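 active = inhibition above a per-plate cutoff, mean inhibition of test wells between control levels plus 3 SD, cut at about 38% in these data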;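 note: cells cotransfected with COUP-TFII expression vector driving the NGFI-A reporter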
Target sequence (P24468 whole entry, looked up): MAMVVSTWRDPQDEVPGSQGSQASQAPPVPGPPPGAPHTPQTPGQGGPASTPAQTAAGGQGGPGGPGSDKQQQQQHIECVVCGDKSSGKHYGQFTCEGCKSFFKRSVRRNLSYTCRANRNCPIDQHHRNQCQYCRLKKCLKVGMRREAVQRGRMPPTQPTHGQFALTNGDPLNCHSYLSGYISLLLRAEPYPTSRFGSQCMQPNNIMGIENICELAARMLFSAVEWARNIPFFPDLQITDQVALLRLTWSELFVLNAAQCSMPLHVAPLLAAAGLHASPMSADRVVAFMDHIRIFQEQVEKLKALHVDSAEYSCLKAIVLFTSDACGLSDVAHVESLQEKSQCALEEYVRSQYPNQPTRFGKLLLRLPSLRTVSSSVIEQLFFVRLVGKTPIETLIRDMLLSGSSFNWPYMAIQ
GalR3 antag: antagonists of human GalR3; 360,000 tested, 0.44% active; HEK293 GalR3-CNG cAMP membrane potential fluorescence; galR3 body fused to GalR1 C-terminus; AID 651719; inhibition, % at 3 µM;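 active = inhibition above the screen-wide average plus 3 SD, cut at about 13% in these data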;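 note: forskolin and galanin both at EC90 stimulate the cells; cAMP rise reported by CNG channel membrane potential dye signal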
Target sequence (O60755 1-299 limits assumed): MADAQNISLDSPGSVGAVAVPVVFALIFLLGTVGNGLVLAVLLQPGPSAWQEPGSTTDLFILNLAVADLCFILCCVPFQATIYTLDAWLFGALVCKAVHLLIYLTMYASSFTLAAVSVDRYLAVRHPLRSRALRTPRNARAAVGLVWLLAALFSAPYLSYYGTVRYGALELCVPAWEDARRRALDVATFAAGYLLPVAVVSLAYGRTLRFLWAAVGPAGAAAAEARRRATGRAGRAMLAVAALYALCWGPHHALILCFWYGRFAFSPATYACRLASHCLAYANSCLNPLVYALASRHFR
aDG glyco conf: alpha-DG glycosylation activation, confirmation; shares compounds with aDG glyco act; Pro5-aDG cells, IIH6 AlphaLISA; scaled to LARGE-overexpressing B10 cells as 100%; activation, % at 10 µM (by protocol); 600 tested, 17% active;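 active = activation of at least 7% in one or more replicates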;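 note: cells exposed to compound for two days before detection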
Each line names hits and unclear results; the compound was inactive in the other large screens (follow-up assays come after a bar, where shown). Most compounds without a hit are left out; they make up all but 2.1% or so of the library.

O=C(C[C@@H]1C=C[C@H](NC(=O)Nc2ccc(F)cc2)[C@@H](CO)O1)NCc1cccc(F)c1	none (no result: aDG glyco act, Gli-Sufu block, NR2F2 inh, GalR3 antag)
COCCNC(=O)c1cc2c(c(-c3cccc(C#CCN(C)C)c3)n1)[C@H](CCO)N(S(=O)C(C)(C)C)C2 (some centres not stated)	none (no result: aDG glyco act, Gli-Sufu block, NR2F2 inh, GalR3 antag)
C[C@@H]1CN([C@H](C)CO)C(=O)CCCn2nncc2CO[C@@H]1CN(C)C(=O)Nc1ccc(N2CCN(C)CC2)cc1	aDG glyco act 8.5 (no result: Gli-Sufu block) | aDG glyco conf inactive
c1ccc2c(N3CCCCCC3)nc(-c3ccncc3)nc2c1	aDG glyco act 7.0 (no result: Env fusion inh) | aDG glyco conf inactive
O=C(COc1ccc(-c2ccccc2)cc1)NNC(=O)Nc1ccccc1	aDG glyco act 16.8 (no result: Env fusion inh) | aDG glyco conf inactive
COc1ccc(NS(=O)(=O)c2ccc(-c3coc(C)n3)cc2)cc1	none
C[C@@H]1CN([C@H](C)CO)C(=O)c2cc(NS(=O)(=O)c3ccc(F)cc3)ccc2O[C@@H](C)CCCCO[C@H]1CN(C)Cc1ccc(Cl)c(Cl)c1	none (no result: aDG glyco act, Gli-Sufu block, NR2F2 inh, GalR3 antag)
c1ccc(CNc2nc(-c3cccs3)nc3ccccc23)nc1	none
O=C(NCCCN1CCOCC1)c1ccc(S(=O)(=O)Nc2ccccc2)cc1	none (no result: Env fusion inh)
CC1CCC(C(C)C)C(OC(=O)CSc2nccc(=O)[nH]2)C1 (configuration not stated)	none
CCCCn1c(/N=C/c2ccc(N(C)C)cc2)nc2ccccc21	aDG glyco act 4.9 | aDG glyco conf inactive
O=C1C2C3C=CC(CC3)C2C(=O)N1c1ccc(Br)cc1 (configuration not stated)	none (no result: Gli-Sufu block)
C/C=C/c1ccc2c(c1)O[C@@H](CN(C)Cc1cccc(F)c1)[C@@H](C)CN([C@@H](C)CO)S2(=O)=O	none (no result: aDG glyco act, Gli-Sufu block, NR2F2 inh, GalR3 antag)
O=C(Nc1ccc(-n2cc(Cl)cn2)cc1)c1ccncc1	aDG glyco act 2.8 | aDG glyco conf inactive
O=C(C[C@@H]1CC[C@H](NC(=O)Nc2ccc(F)cc2)[C@@H](CO)O1)NCCN1CCCC1	none (no result: aDG glyco act, Gli-Sufu block, NR2F2 inh, GalR3 antag)
O=C(COc1ccc(-c2ccccc2)cc1)Nc1cccnc1	aDG glyco act 4.6 | aDG glyco conf inactive
COc1ccc(CN2CCC(CNC(=O)NCc3ccccc3)CC2)cc1	none (no result: aDG glyco act, Env fusion inh, Gli-Sufu block, GalR3 antag)
C[C@@H]1CCCCO[C@H](CN(C)C(=O)c2ccccc2)[C@H](C)CN([C@@H](C)CO)C(=O)c2cc(NC(=O)CCCCCC(=O)Nc3ccccc3N)ccc2O1	none (no result: aDG glyco act, Gli-Sufu block, NR2F2 inh, GalR3 antag)
COc1cc(NC(=O)c2c(F)c(F)c(F)c(F)c2F)c(OC)cc1Cl	aDG glyco act 7.7 | aDG glyco conf inactive
CC1CC1C(=O)Nc1nc(-c2ccccn2)cs1 (configuration not stated)	aDG glyco act 5.1 (no result: Env fusion inh) | aDG glyco conf inactive
Cc1ccc(S(=O)(=O)c2c(N)n(Cc3ccco3)c3nc4ccccc4nc23)cc1C	aDG glyco act 39.8 | aDG glyco conf inactive
C=CCNCC(=O)N1N=C(c2ccc3ccccc3c2)CC1c1ccc(OC)cc1 (configuration not stated)	aDG glyco act 5.8 | aDG glyco conf inactive
O=C(c1cc2n(n1)C(C(F)(F)F)CC(c1ccc(F)cc1)N2)N1CCCC1 (configuration not stated)	none (no result: Env fusion inh)
CCn1c(NCc2ccco2)nc2c1c(=O)n(C)c(=O)n2C	aDG glyco act 6.3 | aDG glyco conf inactive
Cc1cc(C)n(-c2nc(NCCN(C)C)c3c4c(sc3n2)COC(C)(C)C4)n1	none
Cc1ccc(S(=O)(=O)N2CCOCC2)cc1C(=O)NC1CCCCC1	aDG glyco act 50.0 | aDG glyco conf inactive
Cc1noc(C)c1S(=O)(=O)Nc1ccc2c(c1)CC(=O)N([C@H](C)CO)C[C@H](C)[C@@H](CN(C)C(=O)NC1CCCCC1)O2	none (no result: aDG glyco act, Gli-Sufu block, NR2F2 inh, GalR3 antag)
C[C@@H]1CCCCO[C@@H](CN(C)Cc2ccncc2)[C@H](C)CN([C@@H](C)CO)C(=O)c2cc(NC(=O)NC3CCCCC3)ccc2O1	none (no result: aDG glyco act, Gli-Sufu block, NR2F2 inh, GalR3 antag)
O=C(Cc1ccccn1)NCC[C@H]1CC[C@H](NC(=O)CN2CCOCC2)[C@H](CO)O1	none (no result: aDG glyco act, Gli-Sufu block, NR2F2 inh, GalR3 antag)
CCCCC(=O)Nc1ccc(NC(=O)c2ccc([N+](=O)[O-])cc2Cl)cc1OC	aDG glyco act 11.6 | aDG glyco conf inactive
Cc1ccc(CCNC(=O)CCS(=O)(=O)Cc2ccc(C)cc2)cc1	none
C=CCNC(=S)N/N=C(\C)c1cccc(OC)c1	none
CCC(=O)Nc1ccc2c(c1)C(=O)N(C)[C@H]1CC[C@H](CC(=O)Nc3ccc(C(C)C)cc3)O[C@@H]1CO2	none (no result: aDG glyco act, Gli-Sufu block, NR2F2 inh, GalR3 antag)
CO[C@@H]1CN(C)C(=O)c2cc(NC(=O)c3cc(C)on3)ccc2OC[C@H](C)NC[C@@H]1C	none (no result: aDG glyco act, Gli-Sufu block, NR2F2 inh, GalR3 antag)
COC(=O)c1ccc(CSc2ccc3nnc(-c4ccccn4)n3n2)o1	aDG glyco act 4.7 | aDG glyco conf inactive
CCC(=O)Nc1ccc2c(c1)C(=O)N(C)[C@@H]1CC[C@H](CC(=O)NC3CCCC3)O[C@H]1CO2	none (no result: aDG glyco act, Gli-Sufu block, NR2F2 inh, GalR3 antag)
Cc1ccc(C)c(N2CCN(C(=O)Nc3ccc4c(c3)N(C)C(=O)CS4)CC2)c1	aDG glyco act 6.7 | aDG glyco conf inactive
COCCNC(=S)N/N=C(\C)c1ccc(O)cc1	aDG glyco act 7.4 (no result: Env fusion inh) | aDG glyco conf inactive
O=C(COC(=O)c1ccc(S(=O)(=O)N2CCOCC2)cc1)Nc1nc(-c2ccccc2)cs1	aDG glyco act 6.2 (no result: Env fusion inh) | aDG glyco conf inactive
CN(C(=O)CSc1ncnc2ccccc12)C1CCS(=O)(=O)C1 (configuration not stated)	aDG glyco act 4.5 | aDG glyco conf inactive
CCC(c1nnnn1-c1c(C)cccc1C)N1CCN(c2ccc(C(F)(F)F)cc2[N+](=O)[O-])CC1 (configuration not stated)	aDG glyco act 7.6 (no result: Env fusion inh, Gli-Sufu block, NR2F2 inh, GalR3 antag) | aDG glyco conf inactive
C[C@@H]1CN([C@@H](C)CO)C(=O)c2cccc(NC(=O)c3ccc(-c4nccs4)cc3)c2O[C@@H]1CN(C)S(C)(=O)=O	none (no result: aDG glyco act, Gli-Sufu block, NR2F2 inh, GalR3 antag)
O=C(NCCS(=O)(=O)NCC1CCCO1)c1ccccc1 (configuration not stated)	aDG glyco act 5.2 | aDG glyco conf inactive
C[C@@H]1CCCCO[C@@H](CN(C)C(=O)c2ccccc2)[C@@H](C)CN([C@@H](C)CO)C(=O)c2cc(NC(=O)NC3CCCCC3)ccc2O1	none (no result: aDG glyco act, Gli-Sufu block, NR2F2 inh, GalR3 antag)
C[C@@H]1CCCCO[C@@H](CN(C)S(=O)(=O)c2ccccc2)[C@H](C)CN([C@H](C)CO)C(=O)c2cc(NC(=O)C3CCCCC3)ccc2O1	none (no result: aDG glyco act, Gli-Sufu block, NR2F2 inh, GalR3 antag)
COc1cc(/C=C/C(=O)Nc2nc3ccc(S(=O)(=O)NC(C)C)cc3s2)cc(OC)c1OC	aDG glyco act 8.2 | aDG glyco conf 6.1
COC(=O)C[C@@H]1CC[C@@H]2[C@@H](COc3ccc(NC(=O)c4ccc(F)c(F)c4)cc3C(=O)N2C)O1	none (no result: aDG glyco act, Gli-Sufu block, NR2F2 inh, GalR3 antag)
Cc1ccc(NC(=O)c2cncc(Br)c2)c([N+](=O)[O-])c1	aDG glyco act 45.0 | aDG glyco conf inactive
COc1ccc(C2N(C(C)=O)CCN2S(=O)(=O)c2ccc(C)cc2)cc1 (configuration not stated)	none
Cc1ccc(N(C(=O)CNC(=O)c2ccco2)C(C(=O)NC2CCCCC2)c2cccnc2)cc1C (configuration not stated)	none
CC(C)Nc1nc(-c2ccccn2)nc(-c2ccccc2)c1C#N	aDG glyco act 8.8 | aDG glyco conf inactive
C[C@@H]1CCCCO[C@H](CN(C)C(=O)c2ccccc2)[C@H](C)CN([C@@H](C)CO)C(=O)c2cc(N(C)C)ccc2O1	none (no result: aDG glyco act, Gli-Sufu block, NR2F2 inh, GalR3 antag)
Cc1cccnc1CCNC(=O)CCc1nnc(CCc2ccccc2)o1	aDG glyco act 3.3 | aDG glyco conf inactive
O=C(c1ccc([N+](=O)[O-])o1)N1CCN(c2nc3ccc(F)cc3s2)CC1	aDG glyco act 5.1 | aDG glyco conf inactive
C=CCc1c(C)nc(C)nc1N/N=C/c1ccc(N(C)C)cc1	aDG glyco act 6.3 (no result: Env fusion inh) | aDG glyco conf inactive
COc1ccccc1CCC(=O)OCC(=O)c1c(N)n(CC(C)C)c(=O)n(C)c1=O	aDG glyco act 6.5 | aDG glyco conf inactive
COc1ccc(C(=O)Nc2cc(C)on2)c(OC)c1	none
